# This is one part of a sample in which hits are shown more often than they occur.
# TTR transcr act = TTR transcription activators in neuroblastoma reporter cells, primary screen, cell-based, luminescence, SH-SY5Y, TTR promoter Gaussia luciferase; activation, % at 16.7 µM; 100% = recombinant luciferase protein wells; AID 1117267, 2014; 92,000 tested, 1.3% active;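 active means activation above the mean of all tested compounds plus 3 SD, cut at about 9.5% in these data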;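 further: cells exposed to compounds for one day before reading; 0% = median of all test compound wells on the plate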
# TTR inh HuH7 = TTR promoter reporter inhibitors in hepatoma cells, counter-screen for TTR transcription activator project, cell-based, luminescence, HuH7 hepatoma; inhibition, % at 16.7 µM; 1,100 tested, 4% active; HuH7 TTR promoter-Gaussia luciferase reporter; AID 1117279, 2014; shares compounds with TTR transcr act;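 active means average inhibition above the solvent-only control wells' mean plus 3 SD, cut at about 15% in these data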;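 further: 0% = cells with DMSO only and 100% = cells with inhibitor control FD; inhibitors lower well luminescence so higher value means more inhibition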
# TTR act confirm = TTR transcription activators, retest, confirmation, cell-based, luminescence, SH-SY5Y, triplicate | SHSY5Y TTR promoter Gaussia luciferase; 100% = purified Lucia enzyme wells, no cells | activation, % at 16.7 µM | 1,100 tested, under 10 active | shares compounds with TTR transcr act;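 active means mean activation above a set limit taken from the earlier primary screen, cut at about 11% in these data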;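 further: 0% = DMSO-treated cells and 100% = recombinant Lucia luciferase without cells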
# * = called active by the depositor.
SMILES,TTR transcr act,others
Cc1ccc(OCC(=O)N(Cc2cccs2)C2CCS(=O)(=O)C2)cc1C (stereo not given),8,
COc1ccccc1NCc1nc2ccccc2n1C,1,
CC(=O)CC(=O)O[C@@H]1C=C[C@H](NC(=O)OC(C)(C)C)C1,-1,
COc1ccc(C(OC(=O)c2ccco2)C(=O)NC(C)(C)C)cc1 (stereo not given),26*,TTR inh HuH7=-2;TTR act confirm=-1
CC1Nc2nc(NC(=O)C(C)(C)C)[nH]c(=O)c2N(C)C1C (stereo not given),0,
COc1ccc(Cn2ccc3ccc(-c4ccc5ccn(Cc6ccc(F)cc6)c5c4)cc32)cc1,0,
COc1cc(OC)cc(C(=O)N2CCN(C3CCCCC3)CC2)c1,6,
COc1cc2ccccc2cc1C(=O)NC1CCCC1,0,
CN(C(=O)COc1ccccc1)c1nc(-c2ccc(F)cc2)cs1,-1,
CCOC(=O)C1(C)CCN1C(=O)c1cccs1 (stereo not given),1,
CN(C)CC(CCC(CN(C)C)C(O)(c1ccccc1)c1ccccc1)C(O)(c1ccccc1)c1ccccc1 (stereo not given),11*,TTR inh HuH7=53*;TTR act confirm=0
C=C1CCC2[C@](C)(CO[C@@H]3O[C@H](CO)[C@@H](O)[C@H](O)[C@H]3O)CCC[C@@]2(C)[C@@H]1CCC1=CCOC1=O (stereo not given in full),-1,
CCOc1ccc(NS(=O)(=O)c2c(C)nc3sc(CC)nn3c2=O)cc1,0,
Cc1ccc2c(COC(=O)C3CC(=O)N(c4ccc5c(c4)OCCO5)C3)cc(=O)oc2c1 (stereo not given),-2,
Cc1c2ccccc2nc2ccccc12,-2,
CCCC[C@H]1C2CC(OC(=O)Nc3ccc(C)cc3)C(C2)[C@H]2CCCCN21 (stereo not given in full),6,
COC(=O)c1cc(-c2cccc(C#N)c2)c(=O)n2c1CCC2,-1,
CCOC(=O)c1cnn(-c2ccccc2)c1NC(=O)c1ccccc1,-1,
CCn1c(SCC(=O)Nc2ccc(C)cc2)nnc1-c1ccccn1,0,
Cc1[nH]c2c(ccc3cccnc32)c1C,12*,TTR inh HuH7=-28;TTR act confirm=-1
CC(=Nc1ccccc1)C1=C(O)COC1=O,18*,TTR inh HuH7=-6;TTR act confirm=0
COc1ccc(NC(=O)C(c2ccccc2)c2ccccc2)c(OC)c1,1,
O=C(CSc1nnc(-c2cccs2)o1)NCc1ccco1,13*,TTR inh HuH7=-11;TTR act confirm=1
Cn1cnc([N+](=O)[O-])c1Sc1ncnc2nc[nH]c12,2,
COCC(=O)Nc1cc(OC)ccc1OC,6,
SMILES,TTR transcr act,others
CN1CCN(c2ccc(CNC(=O)C3Cc4c(-c5ccccc5)ccnc4O3)cc2)CC1 (stereo not given),2,
O=C(NCc1ccccc1Cl)[C@H]1CCCN1C(=O)[C@H]1CCCN1C(=O)c1ccc(Cl)cc1,-1,
OCc1ccnc2oc3ccccc3c12,7,
C=C(C)C(=O)Nc1cccc(C2=NOC3(C2)C[C@@H](C(N)=O)N(C(=O)C2(C)CC2)C3)c1 (stereo not given in full),5,
Cc1ccc(/C(N)=N/OC(=O)c2ccc(Cl)cc2Cl)cc1,20*,TTR inh HuH7=6;TTR act confirm=-1
CC1CCc2[nH]c3ccc(C(=O)N(C)CC(=O)Nc4ccccc4Br)cc3c2C1 (stereo not given),31*,TTR inh HuH7=-42;TTR act confirm=0
Cc1ccc(/C=N/NC(=O)c2csc(C)c2)o1,23*,TTR inh HuH7=16*;TTR act confirm=-2
CC(C)N(CC#CCC(O)(c1ccccc1)c1ccccc1)C(C)C,1,
[N-]=[N+]=N[C@@H](CCN1CC[C@H](O)CCC1=O)c1ccccc1,4,
CC1=C(C(=O)N(C(C)C)C(C)C)CC(CC(=O)NC2CC2)C(=O)N1CCC1=CCCCC1 (stereo not given),-1,
CCC(C)c1ccc(NC(=O)C2CCCN(c3ncccn3)C2)cc1 (stereo not given),-2,
COc1cccc(NC(=O)Cc2cccs2)c1,-2,
COc1ccc(C(=O)OC2C(OC)OCC(O)C2O)cc1 (stereo not given),-1,
CC(C)C(NC(=O)[C@H](Cc1ccc(O)cc1)NC(=O)OC(C)(C)C)P(=O)(O)OC(Cc1ccccc1)C(=O)O (stereo not given in full),0,
O=C(Nc1ccc(OCc2ccccc2Cl)cc1)c1cccnc1,-2,
COc1cccc2cc(C(C)N(CCCN3CCOCC3)C(=S)Nc3cccc(C)c3)oc12 (stereo not given),-1,
COc1ccc(CN(C)CC(=O)Nc2ccccc2C(F)(F)F)cc1,-1,
COc1cccc(CSc2nc3ccccc3[nH]2)c1,0,
CC(C)(C)OC(=O)N1c2ccccc2[C@]2(N3CCCC3)C[C@H](C(=O)O)N(C(=O)OC(C)(C)C)[C@H]12,2,
COc1cc2cc(CN(CCO)C(=O)c3cccs3)c(=O)[nH]c2cc1OC,33*,TTR inh HuH7=-11;TTR act confirm=0
O=C(NCCc1nc2ccccc2[nH]1)/C(=C/c1ccco1)NC(=O)c1ccccc1Br,-1,
CCOc1ccc(CC(=O)NNC(=S)NCCc2ccccc2)cc1,0,
O=C(NC1CCCCC1)C12CC3CC(C1)CC(n1cncn1)(C3)C2,13*,TTR inh HuH7=-5;TTR act confirm=0
O=C1CN(c2nc(-c3cccnc3)nc3scc(-c4ccccc4)c23)CCN1,13*,TTR inh HuH7=-5;TTR act confirm=-1
C=CCN(CC=C)Cc1cc(=O)oc2cc(C)c(Cl)cc12,-1,
SMILES,TTR transcr act,others
Cc1ccc(-c2cc(C(=O)N/N=C/C=C/c3ccccc3)n[nH]2)s1,13*,TTR inh HuH7=-32;TTR act confirm=0
CCc1ccc(Nc2nc(N3CCOCC3)nc(N3CCOCC3)n2)cc1,1,
O=C(NC1CCCCC1)C(c1cccnc1)N(C(=O)c1ccc(Cl)nc1)C1CCCCC1 (stereo not given),-1,
CCCC1CCC2(CC1)CCC2OC(=O)Nc1ccc(F)cc1 (stereo not given),0,
COC(=O)c1cnn(-c2ccc(Cl)cc2)c1/C=N/NC(=S)Nc1ccccc1,-2,
CCCn1c(SCC(=O)N2CCCc3ccccc32)nnc1-c1ccccn1,0,
CC(=O)c1cccc(N(CC(=O)Nc2ccc(S(=O)(=O)N3CCCC3)cc2)S(C)(=O)=O)c1,-1,
C=CCn1cc(-c2cccc(Cl)c2)cc(C#N)c1=O,-3,
CN(CCc1ccccc1)C(C(=O)Nc1ccc2c(c1)OCCO2)C1CC1 (stereo not given),1,
Cc1ccc(NC(=O)c2ccco2)c(NC(=O)C2CCCO2)c1 (stereo not given),-1,
O=C1CCC[C@H]2C[C@H](NCc3ccc(F)cc3)CC[C@]23CCCN13,4,
Cn1c(=O)c2c(nc(NN=C3CCCC3)n2C)n(C)c1=O,-1,
N=c1c2c(ccn1Cc1ccccc1)Oc1ccc3ccccc3c1C2c1ccccc1 (stereo not given),-4,
CCOc1cc(NC(=O)c2ccco2)c(OCC)cc1NC(=O)CCc1ccccc1OC,-2,

# Source: PubChem BioAssay (The Scripps Research Institute Molecular Screening Center)
